Screening data: PubChem, several laboratories
RmlC RmlD mix: RmlC/RmlD inhibition, mixture screen. AID 1532. RmlC/RmlD coupled enzyme inhibition, 384-well mixture HTS. inhibition, % at 5.5 µM. hit rate 0.39% among 110,000; in the data active = inhibition above about 30%, passing the limit was not always enough; inconclusive = no clear call, values can overlap the other calls
HIV RNase H inh-1: inhibitors of HIV-1 reverse transcriptase RNase H; P04585; RT-RNase H RNA/DNA duplex cleavage, fluorescence; inhibition, % at 10 µM; hit rate 1.9% among 65,000; AID 565; in the data active = inhibition above about 50%
HIV RNase H inh-2: confirmation of HIV-1 reverse transcriptase RNase H inhibitors; shares compounds with HIV RNase H inh-1; Recombinant RT RNase H, fluorescent RNA/DNA duplex cleavage; inhibition, % at 10 µM; hit rate 39% among 1,000; AID 651; in the data active = inhibition above about 48%; inconclusive = no clear call, values can overlap the other calls
RmlCD artifact: counter-screen for RmlC/RmlD inhibitors: fluorescence artifact. hit rate 96% among 360. RmlC/RmlD assay fluorescence artifact counter-screen. shares compounds with RmlC RmlD mix. AID 1696. calls only; call rule not given here;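 note: compound alone with no enzyme and no substrates present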
Of the large screens only hits and unclear results are named; the others gave an inactive call (follow-up assays come after a bar, where shown). The full list was thinned out, with hits kept by preference.

CCc1cc2c(=O)c(-c3nc4ccccc4n3C)c(C)oc2c(CN(CC)CC)c1O	none (no result: HIV RNase H inh-1)
O=C(CCC(=O)c1cccs1)Nc1ccc(F)c(F)c1F	none (no result: HIV RNase H inh-1)
Nc1ccc(-c2nc3ccc(-c4nc5ccccc5o4)cc3[nH]2)cc1	RmlC RmlD mix active, HIV RNase H inh-1 73 | HIV RNase H inh-2 inactive | RmlCD artifact active
COC(=O)/C=c1/sc2nc3ccccc3n2c1=O	none
CCc1c(C)c2cc(Cl)c(O)c(CN(CC)CC)c2oc1=O	RmlC RmlD mix 105.7 | RmlCD artifact active
Cc1ccc(C)c(C(=O)COC(=O)c2ccccc2N2C(=O)C3C4CCC(C4)C3C2=O)c1 (stereo unspecified)	none (no result: HIV RNase H inh-1)
COc1cccc(/C=N\NC(=O)c2sc(N)nc2C)c1OC	none (no result: HIV RNase H inh-1)
COc1ccccc1Oc1c(C)oc2cc(OC(=O)c3ccco3)ccc2c1=O	RmlC RmlD mix 105.0 | RmlCD artifact active
CCn1c(O)c(C=NC2CCCC2)sc1=S	none (no result: HIV RNase H inh-1)
Cc1coc2c(C)c3oc(=O)c4c(c3cc12)CCCC4	none
CCC(Oc1ccccc1)C(=O)Nc1ccc(-c2nnc(-c3ccco3)o2)cc1 (stereo unspecified)	none
CCOC(=O)c1cc2ccc(OC(=O)c3ccco3)cc2oc1=O	RmlC RmlD mix active | RmlCD artifact active
O=c1c2ccccc2nc(N2CCCC2)n1-c1ccccc1	none (no result: HIV RNase H inh-1)
Cc1cc(=O)[nH]c(SCC(=O)O)c1C#N	none (no result: HIV RNase H inh-1)
Cc1cnc(C(=O)Nc2ccc3c(c2)CCC3)cn1	none
Nc1c(Cl)cc(-c2csc(N3CCCC3c3nc4cc(Cl)c(N5CCCCC5)cc4n3CCCO)n2)cc1Cl (stereo unspecified)	none (no result: HIV RNase H inh-1)
Cc1nc(N2CCCCC2)c2sc(=S)n(C)c2n1	none
O=S(=O)(c1cnc[nH]1)N1CCc2ccccc21	none
COC(=O)Cc1c(C)c2ccc(O)c(CN3CCCC(C)C3)c2oc1=O (stereo unspecified)	RmlC RmlD mix 95.8 (no result: HIV RNase H inh-1) | RmlCD artifact active
O=C(CSc1nc2c(c(=O)[nH]1)CCC2)Nc1cccc(Cl)c1	HIV RNase H inh-1 87 | HIV RNase H inh-2 inactive
CCn1c2ccccc2c2nnc(SCCCn3c(=O)[nH]c4ccccc43)nc21	RmlC RmlD mix 82.0 | RmlCD artifact inactive
ONC(=Nc1ccc(Cl)cc1)c1ccccc1	none (no result: HIV RNase H inh-1)
Cn1cc([N+](=O)[O-])c(C(=O)Nc2ccn(Cc3c(F)c(F)cc(F)c3F)n2)n1	none (no result: HIV RNase H inh-1)
CCOC(=O)c1sc(N(C)C)nc1-c1ccccc1	none (no result: HIV RNase H inh-1)
O=C(OCC(=O)N1CCN(C(=O)c2ccco2)CC1)c1cc(-c2ccc(Cl)c(Cl)c2Cl)nc2ccccc12	none (no result: HIV RNase H inh-1)
C=CC[C@]12C=C(OC)C(=O)C=C1O[C@@H](c1ccc3c(c1)OCO3)[C@H]2C	none (no result: HIV RNase H inh-1)
C=CCn1c2ccccc2c2nnc(SCN3C(=O)c4ccccc4C3=O)nc21	RmlC RmlD mix 50 | RmlCD artifact inactive
Cc1cccc(NC(=O)C23CCC(C)(C2Br)C3(C)C)c1 (stereo unspecified)	none (no result: HIV RNase H inh-1)
Cc1csc(-c2cnn(-c3ccccc3)c2NC(=O)c2cccc(C(F)(F)F)c2)n1	none (no result: HIV RNase H inh-1)
CCCCOc1ccc(C2OC34CCCCC3C(C#N)(C#N)C2(C#N)C(=N)O4)cc1 (stereo unspecified)	RmlC RmlD mix 161 (no result: HIV RNase H inh-1) | RmlCD artifact active
Cc1cnc(-c2nnc(N(C)C(=O)c3ccncc3)s2)cn1	none (no result: RmlC RmlD mix)
CC(=O)NC(=O)Nc1sc(=S)n(C)c1C	none
O=C1C2ON(c3ccccc3)C(c3cccnc3)C2C(=O)N1c1ccccc1 (stereo unspecified)	none
O=C(CSc1ncn[nH]1)c1ccco1	none
CCOc1ccc(C2OC34CCCCC3C(C#N)(C#N)C2(C#N)C(=N)O4)cc1OC (stereo unspecified)	RmlC RmlD mix active (no result: HIV RNase H inh-1) | RmlCD artifact active
COCCNC(=O)c1cc2oc3ccccc3c2n1C	none (no result: HIV RNase H inh-1)
O=C(O)c1cc(-c2ccco2)nc2ccccc12	RmlC RmlD mix 54, HIV RNase H inh-1 81 | HIV RNase H inh-2 inactive | RmlCD artifact active
COc1ccc2nc3oc(C(=O)Nc4ccc(OC)c(OC)c4)cc3cc2c1	none (no result: HIV RNase H inh-1)
O=C(O)C[C@@H](O)C(=O)O	none (no result: HIV RNase H inh-1)
O=C(COc1ccc(Br)cc1)Nc1ccc(-c2nnc(-c3ccco3)o2)cc1	HIV RNase H inh-1 67 | HIV RNase H inh-2 72
COc1cc(/C=C/C(=O)O)ccc1O	none (no result: HIV RNase H inh-1)
Cc1cnc(NC(=O)c2c(O)c3cccc4c3n(c2=O)CCC4)s1	none
CCn1c(/C=N/n2cnnc2)nc2ccccc21	RmlC RmlD mix 73.2 | RmlCD artifact active
CN(C(=O)COC(=O)c1ccc2c(c1)NC(=O)CS2)C1CCS(=O)(=O)C1 (stereo unspecified)	none (no result: HIV RNase H inh-1)
CC1(C)CC(=O)C(=Cc2cn(-c3ccccc3)nc2-c2ccc(Cl)cc2)C(=O)C1	none (no result: HIV RNase H inh-1)
O=c1c2ccccc2[se]n1-c1ccccc1	RmlC RmlD mix 57, HIV RNase H inh-1 94 | HIV RNase H inh-2 67 | RmlCD artifact active
O=C1NCCCc2c1oc1ccc(O)cc21	none
c1ccc2[nH]c(CN3CCOCC3)nc2c1	none (no result: HIV RNase H inh-1)
O=C(Nc1ccccc1)N1CCCC(c2nc(-c3ccc(F)cc3)no2)C1 (stereo unspecified)	none (no result: HIV RNase H inh-1)
CCOCCCn1c(=N)c(C(N)=S)cc2c(=O)n3cccc(C)c3nc21	none
COc1ccc2c(c1)OC13CCCCC1C2C(C(=O)c1ccccc1)C(=O)N3 (stereo unspecified)	none (no result: HIV RNase H inh-1)
Cc1ccc(-n2c(N)c(C(=O)N3CCOCC3)sc2=S)cc1	HIV RNase H inh-1 95 | HIV RNase H inh-2 76
CCOC(=O)Nc1ccc2c(CN3C(=O)NC4(CCCC4)C3=O)cc(=O)oc2c1	RmlC RmlD mix 73.7 | RmlCD artifact active
Cc1cc(C)c2c(=O)n(CC(=O)N3CCC(N4CCCCC4)CC3)sc2n1	HIV RNase H inh-1 83 | HIV RNase H inh-2 58
O=C(NCCc1c[nH]c2ccccc12)C(=O)Nc1ccccc1	none (no result: HIV RNase H inh-1)
O=C(CSc1cn(Cc2ccccc2)c2ccccc12)N1CCOCC1	none (no result: HIV RNase H inh-1)
N#Cc1cc(-c2ccccc2)nn1-c1ccccc1	HIV RNase H inh-1 91.5 | HIV RNase H inh-2 55.9
COc1ccc2ccccc2c1C1CC(=O)N2CN(C3CCCCC3)CSC2=C1C#N (stereo unspecified)	HIV RNase H inh-1 81.5 | HIV RNase H inh-2 60.3
Cc1cc(NC(=O)c2cc(C)on2)n(-c2ccccc2)n1	HIV RNase H inh-1 75 (no result: RmlC RmlD mix) | HIV RNase H inh-2 inactive
O=C(Nc1ccccc1C(F)(F)F)N1CCN(c2ccc3nncn3n2)CC1	none
